High-throughput results: PubChem BioAssay, National Center for Advancing Translational Sciences (NCATS)
HPGD inh = qHTS Assay for Inhibitors of HPGD (15-Hydroxyprostaglandin Dehydrogenase); 15-hydroxyprostaglandin dehydrogenase [NAD(+)] (Homo sapiens), P15428; hit rate 4.3% among 150,000; purified HPGD, NADH fluorescence kinetic, PGE2 substrate; Potency, µM, for the others: at the highest dose activity change, negative = inhibition, usual class: inhibitors; also: potency is read from the fitted curve at half-maximal effect
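20 nM HPGD preincubated 15 min at room temperature with compound in 50 mM Tris-HCl pH 8, 0.01% Tween 20. Started with 1 mM NAD+ and 30 uM prostaglandin E2; NADH fluorescence (360/450 nm) read 5 times over 30-s intervals, last minus first.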
KDM4E inh = qHTS Assay for Inhibitors of Human Jumonji Domain Containing 2E (JMJD2E). hit rate 1.6% among 230,000. Lysine-specific demethylase 4E (Homo sapiens), B2RXH2. Potency, µM (titrated, usually from 57.1 µM), for the others: at the highest dose activity change, negative = inhibition, actives largely listed as inhibitors. JMJD2E catalytic domain, FDH-coupled NADH fluorescence (FDH is formaldehyde dehydrogenase);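 also: potency is read from the fitted curve at half-maximal effect; 0% = wells with enzyme and -100% = buffer wells without enzyme; nearly all actives have a fitted effect of over 50% in size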
Target sequence (B2RXH2 1-337 limits assumed): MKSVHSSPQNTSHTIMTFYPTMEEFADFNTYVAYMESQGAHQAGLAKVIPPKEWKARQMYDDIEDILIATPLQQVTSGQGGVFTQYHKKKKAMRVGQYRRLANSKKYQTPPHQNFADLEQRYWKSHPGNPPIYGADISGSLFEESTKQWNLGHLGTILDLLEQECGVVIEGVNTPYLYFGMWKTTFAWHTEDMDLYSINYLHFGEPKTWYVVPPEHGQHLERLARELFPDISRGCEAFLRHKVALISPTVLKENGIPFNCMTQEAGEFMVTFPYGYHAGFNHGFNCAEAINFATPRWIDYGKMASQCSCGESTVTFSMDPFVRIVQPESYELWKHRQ
PNC assembly inh = High Content Assay for Compounds that inhibit the Assembly of the Perinucleolar Compartment; PC3M PTB-GFP, PNC prevalence imaging, 16 h; active compounds read low; activity change (PNC), negative = inhibition, % at 10 µM; hit rate 3.1% among 140,000;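 active = readout at or below -70, meaning at least 70% loss of cells showing the perinucleolar compartment, a nuclear body marking cancer cells; inconclusive = readout between -30 and a set limit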;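 also: plate controls were DMSO wells for no effect and camptothecin positive control wells for full effect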
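Read-out is percentage of cells bearing a perinucleolar compartment, from automated 20x imaging of fixed, Hoechst-stained PC3M PTB-GFP cells. Cells were seeded 4 h, then exposed 16 h to compound (23 nl of library stock) in duplicate plates.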
ALDH1A1 inh = qHTS Assay for Inhibitors of Aldehyde Dehydrogenase 1 (ALDH1A1). Aldehyde dehydrogenase 1A1 (Homo sapiens), P00352. Purified ALDH1A1, NADH fluorescence, propionaldehyde substrate. Potency, µM (doses to about 75.3 µM), without a hit: at the top dose activity, negative = inhibition, most hits filed as inhibitors. hit rate 7.3% among 220,000. AID 1030, 2008;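 also: potency is read from the fitted curve at half-maximal effect; plate controls were no enzyme wells and a reference inhibitor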
* = called active by the depositor; [ ] = another dose, or the depositor's remark. This is a sample that favours compounds with a hit; in the whole collection about 11% have one here. Unless noted, calls follow the shape of the dose curve; as a rule, active = well fitted inhibition curve with a large enough effect (not every such curve was filed as active); inconclusive = small, poorly fitted or top-dose-only effect, or another doubt; inactive = no such curve, though single readings can be large or run the other way. Unless noted, % is scaled to controls: 0 for no effect and ±100 for the full control effect.

CCC(=O)Nc1cc2c(C)cc(=O)oc2cc1C was read as HPGD inh inconclusive, KDM4E inh inconclusive, PNC assembly inh -9.5 and ALDH1A1 inh inconclusive.
CCn1c(SCC(=O)O)nnc1-c1ccccc1 was read as HPGD inh -11.7%, KDM4E inh 2.1%, PNC assembly inh -95.8* and ALDH1A1 inh -0.5%.
N#C/C(=C/c1ccc(N2CCCC2)c([N+](=O)[O-])c1)c1nc2ccccc2[nH]1 was read as HPGD inh -16.8%, KDM4E inh 3.4%, PNC assembly inh 55.4 and ALDH1A1 inh inconclusive.
For CCOC(=O)c1c(N2C(=O)CC(Sc3ccccc3C(=O)O)C2=O)sc2c1CCCC2 (stereo unspecified) the results were KDM4E inh -9.0% and ALDH1A1 inh 4.47µM*.
CCOC(=O)c1[nH]c(C)c(C(=O)OCC(=O)Nc2sc3c(c2C#N)CCCCC3)c1C was read as KDM4E inh 0.6% and ALDH1A1 inh 0.1%.
For O=C(c1cc(C(F)(F)F)cc(C(F)(F)F)c1)N1CCC2(CCCN(c3ccncc3)C2)CC1 the results were HPGD inh -16.0% and ALDH1A1 inh 15.5%.
Screening Cc1ccc(NC(NC(=O)Cc2ccccc2)C(Cl)(Cl)Cl)cc1 (stereo unspecified) returned HPGD inh -16.9%, KDM4E inh 0.7%, PNC assembly inh -110.8* and ALDH1A1 inh -7.7%.
For CCCCS(=N)(=O)CC[C@H](N)C(=O)O (stereo partly specified) the results were HPGD inh 6.0%, KDM4E inh -7.5% and ALDH1A1 inh -5.6%.
`O=C(O/N=C(\c1ccccc1)c1ccncc1)c1ccccc1Cl` gave KDM4E inh -4.8% and ALDH1A1 inh inconclusive.
O[C@@H](c1cc(-c2ccccc2)nc2c1ccc1ccccc12)C1CCCCN1 (stereo partly specified) was read as HPGD inh -10.6% and ALDH1A1 inh 0.1%[13.5 µM].
For C[N+](C)(C)CCO the results were HPGD inh -12.8%, KDM4E inh -2.5% and ALDH1A1 inh -4.5%.
`O=C(NN1CCCCC1)c1cccc2ccccc12` gave KDM4E inh 13.5% and ALDH1A1 inh 2.9%.
For O=C(OCc1nnc(-c2ccccc2)o1)c1ccc2c(c1)OCO2 the results were HPGD inh 7.08µM*, KDM4E inh inconclusive, PNC assembly inh -28.1 and ALDH1A1 inh -2.2%.
`CC(=O)N1CCC2(CC1)CN(c1ccncc1)C2` gave HPGD inh -12.6% and ALDH1A1 inh 10.3%.
For CCOc1ncccc1C(=O)OCc1nnc(-c2ccccc2)o1 the results were HPGD inh 15.8µM*, KDM4E inh 5.4%, PNC assembly inh -22.5 and ALDH1A1 inh 6.4%.
Screening COc1cccc(N2CCN(C(=O)c3ccc(CSc4nc5ccncc5[nH]4)cc3)CC2)c1 returned HPGD inh -6.3%, KDM4E inh -4.3%, PNC assembly inh 19.1 and ALDH1A1 inh 22.4µM*.
CCOC(=O)c1c(/N=C/N(C)C)sc(/C=N/Nc2ccccc2)c1-c1ccccc1 was read as HPGD inh -6.4%, KDM4E inh inconclusive, PNC assembly inh inconclusive and ALDH1A1 inh 25.1µM*.
For Cc1ccccc1C(=O)NC(=S)Nc1sc2c(c1C#N)CCC(C)C2 (stereo unspecified) the results were HPGD inh -21.1%, KDM4E inh 5.2%, PNC assembly inh inconclusive and ALDH1A1 inh 10µM*.
Screening Cc1ccc(C(=O)CSc2nnc(-c3ccncc3)n2C)cc1 returned KDM4E inh 0.1% and ALDH1A1 inh 9.8%.
`CCC1CCc2c(sc3ncnc(N4CCOCC4)c23)C1` (stereo unspecified) gave HPGD inh -27.4%, KDM4E inh inconclusive, PNC assembly inh -125.8* and ALDH1A1 inh -12.2%.
`COc1ccc(CCn2c(O)cc3nn(-c4nc5ccccc5s4)c(=O)c-3c2C)cc1` gave KDM4E inh 28.2µM*.
For CC(C(=O)Nc1cccc(S(=O)(=O)N2CCOCC2)c1)N1CCN(c2ccc(F)cc2)CC1 (stereo unspecified) the results were KDM4E inh -7.5% and ALDH1A1 inh -6.0%.
For O=[N+]([O-])c1ccc(Cl)c(S(=O)(=O)/N=C(/c2ccccc2)N2CCOCC2)c1 the results were KDM4E inh -6.1% and ALDH1A1 inh -2.4%.
`COc1ccccc1/C=C/C(=O)N1CCCC1` gave HPGD inh inconclusive, KDM4E inh -0.4%, PNC assembly inh inconclusive and ALDH1A1 inh 2.8%.
